Test results published in PubChem BioAssay (Tox21).
Results filed as inconclusive are left out. Calls of active or inactive are those of the source. Calls come from the whole dose curve; as a rule, active = well fitted curve in the direction sought with a large enough effect in the repeat runs; inconclusive = weak or mixed curves; inactive = no such curve, though single readings can be large; an effect the other way counts as inactive or inconclusive.

How the values were obtained:
[1] = A CellTox Green Cytotoxicity Assay to monitor cytotoxicity in HEK293 cells - 40 hour (AID 1224871); note: nearly all actives have a fitted effect of over 45% in size; note: potency is the fitted concentration of half-maximal effect
How it was run: (§1)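 Homogeneous no-lysis format: HEK293 cell suspension mixed with CellTox Green reagent, seeded, incubated 5 h at 37 C/5% CO2, then dosed by pintool with compound in DMSO.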

[2] = qHTS RealTime-Glo MT Cell Viability Assay in HepG2 cells - 8 hour (AID 1224873); note: nearly all actives have a fitted effect of over 55% in size
How it was run: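 HepG2 cells mixed with RealTime-Glo MT reagents (NanoLuc plus cell-permeant prosubstrate) were seeded at 600 cells/well, incubated 5 h at 37 C/5% CO2, then pinned with compounds in DMSO; nonlytic luminescence tracked viability during 40 h treatment.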

[3] = A CellTox Green Cytotoxicity Assay to monitor cytotoxicity in HEK293 cells - 24 hour (AID 1224875); note: series mostly up to about 77 µM; nearly all actives have a fitted effect of over 45% in size
How it was run: as §1

[4] = A CellTox Green Cytotoxicity Assay to monitor cytotoxicity in HepG2 cells - 16 hour (AID 1224876); note: nearly all actives have a fitted effect of over 45% in size
How it was run: (§2)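 Fluorescent DNA-binding dye, 600 HepG2 cells/well, 5 h preincubation then compound in DMSO; same plates read at 0–40 h, 37 C.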

[5] = qHTS RealTime-Glo MT Cell Viability Assay in HepG2 cells - 32 hour (AID 1224877); note: nearly all actives have a fitted effect of over 55% in size
How it was run: (§3)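 HepG2 suspension premixed with RealTime-Glo reagents is plated at 600 cells per well and left 5 h at 37 C/5% CO2. Compounds in DMSO then go in, and bioluminescence reflecting viable cell number is recorded over 40 h.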

[6] = A CellTox Green Cytotoxicity Assay to monitor cytotoxicity in HepG2 cells - 24 hour (AID 1224878); note: nearly all actives have a fitted effect of over 45% in size
How it was run: as §2

[7] = A CellTox Green Cytotoxicity Assay to monitor cytotoxicity in HepG2 cells - 40 hour (AID 1224879); note: nearly all actives have a fitted effect of over 40% in size
How it was run: as §2

[8] = qHTS RealTime-Glo MT Cell Viability Assay in HEK293 cells - 0 hour (AID 1224880)
How it was run: (§4)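 Measured as luminescence from the same continuously cultured HEK293 wells at successive time points (0, 8, 16, 24, 32, 40 h) after compound addition. Reagent present from seeding; dosing at 5 h; incubation 37 C.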

[9] = A CellTox Green Cytotoxicity Assay to monitor cytotoxicity in HEK293 cells - 32 hour (AID 1224881); note: nearly all actives have a fitted effect of over 40% in size
How it was run: as §1

[10] = A CellTox Green Cytotoxicity Assay to monitor cytotoxicity in HepG2 cells - 0 hour (AID 1224882); note: nearly all actives have a fitted effect of over 35% in size
How it was run: as §2

[11] = A CellTox Green Cytotoxicity Assay to monitor cytotoxicity in HepG2 cells - 32 hour (AID 1224883); note: nearly all actives have a fitted effect of over 50% in size
How it was run: as §2

[12] = A CellTox Green Cytotoxicity Assay to monitor cytotoxicity in HEK293 cells - 8 hour (AID 1224884); note: nearly all actives have a fitted effect of over 35% in size
How it was run: as §1

[13] = qHTS RealTime-Glo MT Cell Viability Assay in HepG2 cells - 16 hour (AID 1224885); note: nearly all actives have a fitted effect of over 50% in size
How it was run: as §3

[14] = qHTS RealTime-Glo MT Cell Viability Assay in HEK293 cells - 8 hour (AID 1224887); note: nearly all actives have a fitted effect of over 50% in size; note: potency is the fitted concentration of half-maximal effect; for activity change, negative = cytotoxicity: top concentration of the series differs between compounds
How it was run: as §4

[15] = A CellTox Green Cytotoxicity Assay to monitor cytotoxicity in HEK293 cells - 16 hour (AID 1224888); note: nearly all actives have a fitted effect of over 35% in size
How it was run: as §1

[16] = qHTS RealTime-Glo MT Cell Viability Assay in HepG2 cells - 0 hour (AID 1224889); note: nearly all actives have a fitted effect of over 50% in size
How it was run: as §3

[17] = A CellTox Green Cytotoxicity Assay to monitor cytotoxicity in HepG2 cells - 8 hour (AID 1224890); note: nearly all actives have a fitted effect of over 45% in size
How it was run: as §2

[18] = qHTS RealTime-Glo MT Cell Viability Assay in HEK293 cells - 16 hour (AID 1224872)
How it was run: (§5)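 Reads taken at 0, 8, 16, 24, 32 and 40 h from the same wells. HEK293 cells (600/well) carried RealTime-Glo reagents from seeding, with compound added after a 5 h settle at 37 C.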

[19] = qHTS RealTime-Glo MT Cell Viability Assay in HEK293 cells - 40 hour (AID 1224874); settings: RealTime-Glo luminescence; max response: active compounds read low; note: nearly all actives have a fitted effect of over 50% in size; note: potency is the fitted concentration of half-maximal effect
How it was run: as §4

[20] = qHTS RealTime-Glo MT Cell Viability Assay in HEK293 cells - 24 hour (AID 1224886)
How it was run: as §5
% is set by controls: 0 for no effect and ±100 for the full control effect.

c1ccc2c(c1)CCNC2
inactive: Potency [1] | outcome [2] | Potency [3] | Potency [4] | Potency [5] | Potency [6] | Potency [7] | outcome [8] | Potency [9] | outcome [10] | Potency [11] | Potency [12] | Potency [13] | Potency [14] | Potency [15] | outcome [16] | Potency [17]

Cc1ccc(-c2nc3ccc(C)cn3c2CC(=O)N(C)C)cc1
inactive: Potency [1] | Potency [18] | outcome [2] | Potency [3] | Potency [4] | Potency [5] | Potency [6] | outcome [8] | Potency [9] | outcome [10] | Potency [11] | Potency [12] | Potency [13] | Potency [14] | outcome [16]

Clc1cc2c(cc1Cl)Oc1cc(Cl)c(Cl)cc1O2
inactive: cytotoxicity increase [1] -35.9% [at 0.29 µM] | viability change, negative = cytotoxic [2] 0.0568% [at 0.29 µM] | activity change [3] -30.3% [at 0.29 µM, active compounds read high] | cytotoxicity increase [4] -1.02% [at 0.29 µM] | activity change, negative = cytotoxic [5] 1.14% [at 0.29 µM] | cytotoxicity [6] 2.11% [at 0.29 µM] | activity change, negative = cytotoxicity [8] -12.5% [at 0.29 µM] | cytotoxicity increase [9] -34% [at 0.29 µM] | cytotoxicity [10] -1.33% [at 0.29 µM] | cytotoxicity increase [11] 4.82% [at 0.29 µM] | cytotoxicity increase [12] -18.7% [at 0.29 µM] | activity change, negative = cytotoxic [13] 2.3% [at 0.29 µM] | activity change [15] -25.8% [at 0.29 µM, active compounds read high] | activity change, negative = cytotoxicity [16] 7.93% [at 0.29 µM]

O=C(O)C(Br)(Br)Br
inactive: Potency [1] | Potency [18] | outcome [2] | max response [19] -0.0563% | Potency [3] | Potency [4] | Potency [7] | outcome [8] | Potency [9] | outcome [10] | Potency [11] | Potency [12] | Potency [20] | Potency [14] | Potency [15] | outcome [16] | Potency [17]

CC[C@H](O)C(C[C@H](C)N(C)C)(c1ccccc1)c1ccccc1
inactive: Potency [1] | Potency [18] | outcome [2] | Potency [3] | Potency [4] | Potency [5] | Potency [6] | Potency [7] | outcome [8] | outcome [10] | Potency [11] | Potency [13] | Potency [14] | Potency [15] | outcome [16]

Brc1c(Br)c(Br)c(Br)c(Br)c1Br
inactive: cytotoxicity increase [1] 4.32% [at 6.97 µM] | viability change, negative = cytotoxic [2] -1.77% [at 6.97 µM] | max response [19] 23.1% | activity change [3] 5.24% [at 6.97 µM, active compounds read high] | cytotoxicity increase [4] -7.6% [at 6.97 µM] | activity change, negative = cytotoxic [5] -8.23% [at 6.97 µM] | cytotoxicity increase [7] -0.0521% [at 6.97 µM] | activity change, negative = cytotoxicity [8] 0% [at 6.97 µM] | cytotoxicity increase [9] 4.45% [at 6.97 µM] | cytotoxicity [10] 0.332% [at 6.97 µM] | cytotoxicity increase [11] 0.204% [at 6.97 µM] | cytotoxicity increase [12] 12.9% [at 6.97 µM] | activity change [15] 4.52% [at 6.97 µM, active compounds read high] | activity change, negative = cytotoxicity [16] 0.505% [at 6.97 µM] | cytotoxicity increase [17] -4.76% [at 6.97 µM]

CCOP(=S)(OCC)SCCl
inactive: Potency [18] | outcome [2] | max response [19] -0.801% | Potency [3] | Potency [4] | Potency [5] | Potency [6] | Potency [7] | outcome [8] | outcome [10] | Potency [11] | Potency [12] | Potency [13] | Potency [20] | Potency [14] | Potency [15] | outcome [16] | Potency [17]

O=c1[nH]oc2c1CCNC2
inactive: Potency [1] | Potency [18] | outcome [2] | max response [19] 5.54% | Potency [3] | Potency [5] | outcome [8] | Potency [9] | outcome [10] | Potency [13] | Potency [20] | Potency [14] | Potency [15] | outcome [16]

CON(C)C(=O)Nc1ccc(Br)c(Cl)c1
inactive: Potency [1] | outcome [2] | Potency [3] | Potency [4] | Potency [5] | Potency [6] | Potency [7] | outcome [8] | Potency [9] | outcome [10] | Potency [11] | Potency [12] | Potency [13] | Potency [14] | Potency [15] | outcome [16] | Potency [17]

C=C1CC[C@@]2(O)[C@H]3Cc4ccc(O)c5c4[C@@]2(CCN3CC2CC2)[C@H]1O5
inactive: Potency [18] | outcome [2] | max response [19] 9.06% | Potency [3] | Potency [4] | Potency [5] | Potency [6] | Potency [7] | outcome [8] | outcome [10] | Potency [11] | Potency [12] | Potency [13] | Potency [20] | Potency [14] | outcome [16]

CCOC(=O)Nc1cccc(OC(=O)Nc2ccccc2)c1
inactive: Potency [1] | Potency [18] | outcome [2] | Potency [3] | Potency [4] | Potency [5] | outcome [8] | outcome [10] | Potency [12] | Potency [20] | Potency [14] | Potency [15] | outcome [16] | Potency [17]

C/C=C/CC#N
active: Potency [1] 56.2 µM
inactive: Potency [18] | outcome [2] | max response [19] 9.52% | Potency [4] | Potency [5] | Potency [6] | outcome [8] | outcome [10] | Potency [11] | Potency [20] | Potency [14] | outcome [16]

O=C(O)C(Cl)Br (configuration not stated)
inactive: Potency [1] | Potency [18] | outcome [2] | Potency [3] | Potency [4] | Potency [5] | Potency [6] | Potency [7] | outcome [8] | Potency [9] | outcome [10] | Potency [11] | Potency [12] | Potency [13] | Potency [14] | Potency [15] | outcome [16] | Potency [17]

CCOC1Oc2ccc(OS(C)(=O)=O)cc2C1(C)C (configuration not stated)
inactive: Potency [1] | outcome [2] | Potency [3] | Potency [4] | Potency [5] | Potency [6] | Potency [7] | outcome [8] | Potency [9] | outcome [10] | Potency [11] | Potency [12] | Potency [14] | Potency [15] | outcome [16] | Potency [17]
active: Potency [19] 34.4 µM

CCOC(=O)C(Cl)Cc1cc(-n2nc(C)n(C(F)F)c2=O)c(F)cc1Cl (configuration not stated)
active: Potency [14] 49 µM
inactive: Potency [1] | max response [19] 2.36% | Potency [3] | Potency [4] | Potency [5] | Potency [6] | Potency [7] | outcome [8] | outcome [10] | Potency [11] | Potency [12] | Potency [20] | Potency [15] | outcome [16] | Potency [17]

CCCCCCC(=O)CCCCCC/C=C/C[C@@H](O)[C@H](O)[C@@](N)(CO)C(=O)O
inactive: cytotoxicity increase [1] -5.02% [at 15.8 µM] | activity change, negative = cytotoxicity [18] -2.21% [at 15.8 µM] | viability change, negative = cytotoxic [2] 1.7% [at 15.8 µM] | max response [19] 2.74% | activity change [3] -5.64% [at 15.8 µM, active compounds read high] | activity change, negative = cytotoxic [5] 0.443% [at 15.8 µM] | cytotoxicity [6] -14.9% [at 15.8 µM] | cytotoxicity increase [7] -21.5% [at 15.8 µM] | activity change, negative = cytotoxicity [8] 3.85% [at 15.8 µM] | cytotoxicity [10] -17.7% [at 15.8 µM] | cytotoxicity increase [11] -23.6% [at 15.8 µM] | cytotoxicity increase [12] -3.97% [at 15.8 µM] | activity change, negative = cytotoxicity [20] -0.165% [at 15.8 µM] | activity change, negative = cytotoxicity [14] -1.55% [at 15.8 µM] | activity change [15] -6.94% [at 15.8 µM, active compounds read high] | activity change, negative = cytotoxicity [16] 3.64% [at 15.8 µM]
